Measured values as given in PubChem BioAssay (NCATS).
Results filed as inconclusive are left out. The source made the active and inactive calls. Unless noted, the call rests on the fitted dose curve.

Experiments:
[1] = biological target: Peroxisome proliferator-activated receptor delta (Homo sapiens) (UniProt Q03181); assay: qHTS assay for small molecule agonists of peroxisome proliferator-activated receptor delta signaling (AID 588534);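 further: 0% = DMSO basal wells and 100% = positive control agonist at 10 µM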
Sequence of Peroxisome proliferator-activated receptor delta (Homo sapiens) (Q03181 whole entry, looked up): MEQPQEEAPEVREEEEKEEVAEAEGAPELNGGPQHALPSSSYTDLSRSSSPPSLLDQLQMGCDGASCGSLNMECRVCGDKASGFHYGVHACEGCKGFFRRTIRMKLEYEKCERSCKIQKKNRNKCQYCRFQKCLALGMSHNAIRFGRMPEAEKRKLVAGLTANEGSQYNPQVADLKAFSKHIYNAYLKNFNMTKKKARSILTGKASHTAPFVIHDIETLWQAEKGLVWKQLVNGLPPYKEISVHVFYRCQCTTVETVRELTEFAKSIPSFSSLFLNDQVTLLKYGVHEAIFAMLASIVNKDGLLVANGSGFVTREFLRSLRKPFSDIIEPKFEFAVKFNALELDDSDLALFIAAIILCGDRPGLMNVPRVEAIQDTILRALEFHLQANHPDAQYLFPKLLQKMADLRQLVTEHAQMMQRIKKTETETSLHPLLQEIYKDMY
Outline: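 Agonist-mode qHTS; reporter cells, 5 hrs 37 C pre-incubation; compound titration, 18 hrs 37 C; CCF4 dye, 2 hrs RT; fluorescence read. EC50/efficacy via Hill fit.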

[2] = qHTS assay for small molecule antagonists of peroxisome proliferator-activated receptor delta signaling (AID 588535; active means well fitted inhibition curve with a large enough effect in the signal ratio, with a control signal flat, not every such curve was filed as active; the % refers to the signal ratio;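 on max response: cells co-treated with a PPAR-delta agonist as stimulator during compound exposure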); settings: HEK293T PPARd-UAS-bla, beta-lactamase FRET ratio, 18 h; 460 nm channel
Outline: (§1)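 Inhibition of PPAR-delta response element-driven beta-lactamase expression is measured in HEK293T cells exposed to a compound titration series for 18 hrs at 37 C. Half-maximal inhibition comes from Hill equation fitting.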

[3] = biological target: Peroxisome proliferator-activated receptor delta (Homo sapiens) (UniProt Q03181); assay: as above
Outline: as §1

[4] = biological target: Vitamin D3 receptor (Homo sapiens) (UniProt P11473); assay: qHTS assay for small molecule antagonists of vitamin D receptor signaling (AID 588541); further: potency means the concentration at half of the fitted maximal effect
Sequence of Vitamin D3 receptor (Homo sapiens) (P11473 whole entry, looked up): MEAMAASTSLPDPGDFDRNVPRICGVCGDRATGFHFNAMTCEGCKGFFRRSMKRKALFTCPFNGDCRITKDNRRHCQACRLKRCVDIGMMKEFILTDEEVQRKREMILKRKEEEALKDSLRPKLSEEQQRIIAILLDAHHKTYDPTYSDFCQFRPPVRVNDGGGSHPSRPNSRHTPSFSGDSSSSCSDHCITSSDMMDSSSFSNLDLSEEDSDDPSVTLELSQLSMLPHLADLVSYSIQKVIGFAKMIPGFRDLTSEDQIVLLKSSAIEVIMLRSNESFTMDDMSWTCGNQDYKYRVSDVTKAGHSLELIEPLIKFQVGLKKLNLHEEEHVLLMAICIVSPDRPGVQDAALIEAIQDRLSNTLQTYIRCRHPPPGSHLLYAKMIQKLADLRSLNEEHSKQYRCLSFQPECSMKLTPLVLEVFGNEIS
Outline: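 VDR-UAS-bla HEK293T cells (2000/well, 2% charcoal-stripped FBS) were treated with titrated compounds plus 1-alpha,25-dihydroxyvitamin D3 (50 nM or 3 nM final) for 16 h at 37 C. CCF4 beta-lactamase fluorescence was read; Hill fits gave IC50.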

[5] = biological target: Vitamin D3 receptor (Homo sapiens) (UniProt P11473); assay: qHTS assay for small molecule agonists of vitamin D receptor signaling (AID 588543);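 further: 0% = DMSO basal and 100% = reference agonist control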
Outline: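 VDR-UAS-bla HEK293T cells, 2000/well, 2% charcoal-stripped FBS; compound titration 16 h at 37 C; CCF4 beta-lactamase ratio read. Normalized to 50 nM 1-alpha,25-dihydroxyvitamin D3 (100%) and DMSO; Hill fit gives EC50, efficacy.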

[6] = qHTS assay for small molecule agonists of retinoid X receptor alpha signaling (AID 588544); settings: HEK293T RXRa-UAS-bla, beta-lactamase reporter, 18 h; 530 nm emission;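 on activation: 0% = DMSO basal wells and 100% = reference agonist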
[7] = biological target: Retinoic acid receptor RXR-alpha (Homo sapiens) (UniProt P19793); assay: as above
Sequence of Retinoic acid receptor RXR-alpha (Homo sapiens) (P19793 whole entry, looked up): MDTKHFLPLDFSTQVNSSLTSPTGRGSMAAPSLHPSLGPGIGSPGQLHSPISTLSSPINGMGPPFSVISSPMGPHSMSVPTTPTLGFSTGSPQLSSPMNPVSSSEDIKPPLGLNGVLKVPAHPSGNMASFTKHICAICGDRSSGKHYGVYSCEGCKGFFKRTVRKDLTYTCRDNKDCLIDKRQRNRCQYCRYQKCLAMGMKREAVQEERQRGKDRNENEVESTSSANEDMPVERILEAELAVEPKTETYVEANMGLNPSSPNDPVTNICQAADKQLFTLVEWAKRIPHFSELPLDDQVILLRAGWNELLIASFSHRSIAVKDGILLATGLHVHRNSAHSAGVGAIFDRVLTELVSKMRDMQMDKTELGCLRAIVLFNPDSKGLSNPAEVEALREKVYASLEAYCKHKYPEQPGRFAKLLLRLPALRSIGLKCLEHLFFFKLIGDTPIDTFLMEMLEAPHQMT

[8] = biological target: Thyroid hormone receptor beta (Homo sapiens) (UniProt P10828); assay: qHTS assay for small molecule agonists of thyroid hormone receptor beta signaling (AID 588545)
Sequence of Thyroid hormone receptor beta (Homo sapiens) (P10828 whole entry, looked up): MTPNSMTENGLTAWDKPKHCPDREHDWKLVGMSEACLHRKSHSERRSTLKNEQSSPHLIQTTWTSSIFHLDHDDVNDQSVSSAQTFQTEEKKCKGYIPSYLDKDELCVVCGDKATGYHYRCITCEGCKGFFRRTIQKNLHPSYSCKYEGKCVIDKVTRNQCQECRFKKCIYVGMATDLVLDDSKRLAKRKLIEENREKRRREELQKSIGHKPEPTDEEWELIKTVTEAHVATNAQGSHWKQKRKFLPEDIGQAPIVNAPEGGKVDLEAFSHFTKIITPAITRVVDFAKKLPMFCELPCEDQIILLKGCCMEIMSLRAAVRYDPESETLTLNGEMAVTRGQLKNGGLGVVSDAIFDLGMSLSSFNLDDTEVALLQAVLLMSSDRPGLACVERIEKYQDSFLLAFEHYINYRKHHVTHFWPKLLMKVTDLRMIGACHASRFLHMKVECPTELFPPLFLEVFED
Outline: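 Agonist activity was read as beta-lactamase CCF4 fluorescence (405 ex, 460/530 em), scaled between DMSO (0%) and 10 nM T3 (100%), then Hill-fitted for EC50 and efficacy. HEK 293 TR-UAS-bla cells in 2% charcoal/dextran FBS medium were exposed 18 h at 37 C.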

[9] = qHTS assay for environmental chemicals that activate the Aryl hydrocarbon Receptor (AhR) signaling pathway (AID 651777; active means well fitted curve in the direction sought with a large enough effect; an effect the other way counts as inactive or inconclusive; further: % of control where 0% means no effect; nearly all actives have a fitted effect of over 15% in size); settings: 1A2-DRE human hepatoma cells, luciferase, 24 h; activation: stronger effect = higher value
Outline: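 Reporter gene assay: hepatoma cells with DRE/CYP1A2-luciferase, 24 hr compound incubation at 37 C, 5% CO2, luminescence after One-Glo (30 min, RT).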

[10] = biological target: Peroxisome proliferator-activated receptor alpha (Homo sapiens) (UniProt Q07869); assay: qHTS assay for small molecule agonists of the peroxisome proliferator-activated receptor alpha (PPARalpha) signaling pathway (AID 651778; active means well fitted curve in the direction sought with a large enough effect; an effect the other way counts as inactive or inconclusive; further: % of control where 0% means no effect); settings: PathHunter PPARalpha complementation, chemiluminescence, 6 h; max response: stronger effect = higher value
Sequence of Peroxisome proliferator-activated receptor alpha (Homo sapiens) (Q07869 whole entry, looked up): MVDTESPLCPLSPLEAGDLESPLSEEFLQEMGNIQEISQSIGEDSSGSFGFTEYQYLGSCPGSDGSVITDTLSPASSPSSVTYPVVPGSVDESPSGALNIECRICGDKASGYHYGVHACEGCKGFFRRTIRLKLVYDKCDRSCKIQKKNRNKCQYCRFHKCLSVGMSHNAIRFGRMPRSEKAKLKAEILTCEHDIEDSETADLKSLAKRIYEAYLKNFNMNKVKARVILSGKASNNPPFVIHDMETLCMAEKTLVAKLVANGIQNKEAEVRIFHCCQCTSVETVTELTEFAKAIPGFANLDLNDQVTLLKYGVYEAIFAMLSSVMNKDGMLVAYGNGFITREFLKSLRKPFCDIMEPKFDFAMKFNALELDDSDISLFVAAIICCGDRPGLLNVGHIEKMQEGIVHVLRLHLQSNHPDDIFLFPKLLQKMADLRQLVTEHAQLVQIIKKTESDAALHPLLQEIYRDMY
Outline: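 Cells plated at 2,000/well and held overnight at 37 C, 5% CO2, then compound added by pin tool for 6 hr; after PathHunter detection reagent and 60 min at room temperature, chemiluminescence from enzyme complementation was read.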

[11] = qHTS assay for small molecule agonists of the antioxidant response element (ARE) signaling pathway measured by Nrf2-dependant transcriptional activity - cell viability counter screen (AID 720653; active means well fitted curve in the direction sought with a large enough effect in the repeat runs; an effect the other way counts as inactive or inconclusive; further: on the % scale 0 is the no-effect control and ±100 the full control effect); settings: ARE-bla HepG2 viability, CellTiter-Glo ATP luminescence, 16 h; max response: stronger effect = lower value
Outline: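 ARE-bla HepG2 cells (2,000/well) rested 5 hrs at 37C/5% CO2, then exposed to compounds in DMSO for 16 hrs. Viability was read in the same wells as intracellular ATP by luminescence, 30 min at room temperature after reagent addition.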

[12] = qHTS assay for cell viability of HEK293 cells (AID 743288; active means well fitted curve in the direction sought with a large enough effect; an effect the other way counts as inactive or inconclusive; further: on the % scale 0 is the no-effect control and ±100 the full control effect; nearly all actives have a fitted effect of over 50% in size); settings: ATP luminescence (CellTiter-Glo), 18 h; max response: stronger effect = lower value
Outline: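 Steps: plate 2,000 parental HEK293 cells per well; incubate ≥5 h, 37 C; add compounds in DMSO; incubate 18 h, 37 C; add CellTiter-Glo; wait 30 min at room temperature; read luminescence.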

[13] = biological target: Bile acid receptor (Homo sapiens) (UniProt Q96RI1); assay: qHTS assay for small molecule agonists of farnesoid X receptor signaling (AID 588527); settings: HEK293T FXR-UAS-bla, beta-lactamase ratio, 16 h; activation: stronger effect = higher value;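 further: series mostly up to about 77 µM; 0% = vehicle basal and 100% = reference agonist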
Sequence of Bile acid receptor (Homo sapiens) (Q96RI1 whole entry, looked up): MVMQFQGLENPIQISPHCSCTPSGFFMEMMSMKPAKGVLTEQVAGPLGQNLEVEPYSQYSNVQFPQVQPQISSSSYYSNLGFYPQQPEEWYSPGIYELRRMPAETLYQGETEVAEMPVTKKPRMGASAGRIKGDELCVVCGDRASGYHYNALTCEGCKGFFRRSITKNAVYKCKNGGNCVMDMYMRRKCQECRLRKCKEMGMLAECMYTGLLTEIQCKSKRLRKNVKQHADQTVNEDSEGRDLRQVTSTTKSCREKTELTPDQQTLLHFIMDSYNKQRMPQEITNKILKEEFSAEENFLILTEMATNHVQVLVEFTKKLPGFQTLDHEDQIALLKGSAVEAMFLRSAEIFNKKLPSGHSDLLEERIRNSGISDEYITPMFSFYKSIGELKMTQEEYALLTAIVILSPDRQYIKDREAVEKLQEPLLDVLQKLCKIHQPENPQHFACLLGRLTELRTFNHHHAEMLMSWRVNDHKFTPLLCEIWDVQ
Outline: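 Agonist-mode beta-lactamase reporter in GeneBLAzer FXR-UAS-bla HEK293T cells, titration up to 92 uM, 16 h exposure at 37 C, CCF4 fluorescence. Response scaled to DMSO (0%) and 100 uM chenodeoxycholic acid (100%), then Hill-fitted for EC50 and efficacy.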

[14] = qHTS assay for small molecule activators of the p53 signaling pathway (AID 651743; active means well fitted activation curve with a large enough effect in the signal ratio, not every such curve was filed as active; the % refers to the signal ratio; further: series mostly up to about 92 µM; % of control where 0% means no effect); settings: HCT-116 p53RE-bla, beta-lactamase FRET ratio, 16 h; activation: stronger effect = higher value
Outline: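 Agonist-mode quantitative HTS in HCT-116 cells carrying a p53-response-element beta-lactamase reporter; 16 h compound treatment at 37 C, then FRET substrate loading for 2 h at room temperature and fluorescence read.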

[15] = qHTS assay for small molecule activators of the nuclear factor-kappa B (NF-kB) signaling pathway (AID 651749; active means well fitted activation curve with a large enough effect in the signal ratio; the % refers to the signal ratio; further: series mostly up to about 77 µM; % of control where 0% means no effect); settings: NF-kB-bla ME-180 cells, beta-lactamase FRET ratio, 16 h; activation: stronger effect = higher value
Outline: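 Human ME-180 cervical cells with an NF-kB-bla construct; compounds added via 23 nL pin transfer, DMSO as vehicle; incubation 16 hr. Reporter activity measured by FRET disruption.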

[16] = qHTS assay for cell viability of the p53RE-bla HCT-116 cell line (AID 743292; active means well fitted curve in the direction sought with a large enough effect; an effect the other way counts as inactive or inconclusive; further: on the % scale 0 is the no-effect control and ±100 the full control effect; nearly all actives have a fitted effect of over 55% in size)
Outline: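 ATP-based luminescence, 16 h compound exposure at 37 C, p53RE-bla HCT-116 cells at 4,000/well.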

[17] = biological target: Nuclear receptor subfamily 1 group I member 2 (Rattus norvegicus) (UniProt Q9R1A7); assay: qHTS assay for small molecule activators of the rat pregnane X receptor (rPXR) signaling pathway (AID 651751; call rule not given here; further: 0% is about no effect); settings: rPXR reporter cells, luciferase (One-Glo), 24 h
Sequence of Nuclear receptor subfamily 1 group I member 2 (Rattus norvegicus) (Q9R1A7 whole entry, looked up): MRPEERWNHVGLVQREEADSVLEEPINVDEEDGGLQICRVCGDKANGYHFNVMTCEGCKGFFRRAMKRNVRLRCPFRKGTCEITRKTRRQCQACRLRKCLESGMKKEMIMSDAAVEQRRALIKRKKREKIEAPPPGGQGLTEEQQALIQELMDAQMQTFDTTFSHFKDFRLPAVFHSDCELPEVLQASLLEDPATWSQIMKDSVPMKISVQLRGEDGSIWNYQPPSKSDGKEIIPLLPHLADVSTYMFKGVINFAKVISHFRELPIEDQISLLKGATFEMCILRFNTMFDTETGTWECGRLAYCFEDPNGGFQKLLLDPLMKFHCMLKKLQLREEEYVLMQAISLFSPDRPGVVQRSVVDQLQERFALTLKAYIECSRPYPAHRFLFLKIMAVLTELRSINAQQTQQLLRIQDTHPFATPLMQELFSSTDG

[18] = qHTS assay for small molecule antagonists of retinoid X receptor alpha signaling (AID 588546; active means well fitted inhibition curve with a large enough effect in the signal ratio, with a control signal flat, not every such curve was filed as active; the % refers to the signal ratio;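 further: cells stimulated with 9-cis-retinoic acid as agonist; on the % scale 0 is the no-effect control and ±100 the full control effect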); settings: HEK293T RXRa-UAS-bla, beta-lactamase ratio, antagonist mode; measured here: W530 green channel, cytotoxicity proxy
Outline: (§2)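 Beta-lactamase reporter inhibition, read as CCF4 fluorescence ratio (ex 405, em 460/530 nm) after 2 h at RT. HEK293T UAS-bla cells, 2500/well, were stimulated with 9-cis-RA at 500 or 100 nM final alongside test compound for 18 h at 37 C.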

[19] = biological target: Retinoic acid receptor RXR-alpha (Homo sapiens) (UniProt P19793); assay: as above; settings: HEK293T RXRa-UAS-bla, beta-lactamase ratio, antagonist mode
Outline: as §2

[20] = qHTS assay for small molecule agonists of the antioxidant response element (ARE) signaling pathway measured by Nrf2-dependant transcriptional activity (AID 720636; active means well fitted curve in the direction sought with a large enough effect in the repeat runs; an effect the other way counts as inactive or inconclusive; further: potency means the concentration at half of the fitted maximal effect;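 on activation: HepG2 cells with an ARE-driven luciferase reporter; % of control where 0% means no effect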)
Outline: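 Nrf2-dependent transcription is measured in ARE-luc HepG2 cells: compound is applied for 16 hr at 37 C after a 6 hr attachment period, and luciferase activity is quantified by luminescence using ONE-Glo.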

CCC(C)Nc1c([N+](=O)[O-])cc(C(C)(C)C)cc1[N+](=O)[O-] (stereo not given)
inactive: outcome [1] | Potency [3] | Potency [4] | outcome [5] | Potency [7] | Potency [8] | activation [9] 5.25% | max response [10] 8.22% | max response [11] 11% | max response [12] -2.45%
-21.7%: max response [2]
-9.41%: max response [6]

CCCCOCN(C(=O)CCl)c1c(CC)cccc1CC
inactive: activation [13] -0.328% | outcome [1] | outcome [5] | activation [14] -3.79% | activation [15] -3.81% | activation [9] -2.46% | max response [10] 0.0844% | max response [11] -23.8% | max response [12] -23.1% | Potency [16] | max response [17] 3.67%

COc1cc(OC)nc(NC(=O)NS(=O)(=O)c2ncccc2OCC(F)(F)F)n1
-19.3%: max response [6]
-1.53%: max response [18]
inactive: activation [13] 0.378% | Potency [3] | Potency [4] | outcome [5] | Potency [7] | max response [19] -28.8% | activation [14] -0.487% | activation [15] -0.186% | activation [9] 1.59% | max response [10] -0.694% | Potency [20] | max response [11] -8.5% | max response [12] -8.98% | max response [17] -1.56%
-5.67%: max response [2]

CCCCOCCOC(C)=O
-10.5%: max response [2]
inactive: activation [13] 1.59% | outcome [1] | Potency [3] | Potency [4] | outcome [5] | Potency [7] | Potency [8] | max response [19] -8.99% | activation [14] 0.23% | activation [9] 0.977% | max response [10] 0.401% | Potency [20] | max response [11] -5.86% | max response [12] -2.95% | max response [17] 2.29%
-13.5%: max response [18]
-13.2%: max response [6]

CC(C)=CC1[C@H](C(=O)OCc2cccc(Oc3ccccc3)c2)C1(C)C (stereo not given in full)
-6.27%: max response [6]
-13.6%: max response [18]
26%: max response [2]
inactive: activation [13] -3.66% | outcome [1] | Potency [3] | Potency [4] | outcome [5] | Potency [7] | Potency [8] | max response [19] 3.36% | activation [14] -1.37% | activation [9] -0.0338% | max response [10] -1.72% | Potency [20] | max response [11] -3.94% | max response [12] -10.6% | Potency [16]

CC(C)C1(C)N=C(c2ncccc2C(=O)O)NC1=O (stereo not given)
-22%: max response [18]
inactive: activation [13] -1.77% | outcome [1] | Potency [3] | Potency [4] | outcome [5] | Potency [7] | Potency [8] | max response [19] -0.742% | activation [14] -4.94% | activation [9] -1.56% | max response [10] -1.4% | Potency [20] | max response [11] -6.07% | max response [12] 8% | Potency [16] | max response [17] -3.34%
7.61%: max response [2]
-12.1%: max response [6]

COP(=O)(OC)OC(Br)C(Cl)(Cl)Br (stereo not given)
inactive: outcome [1] | Potency [3] | outcome [5] | Potency [8] | max response [10] -1.63% | max response [11] -24% | Potency [16]
active: Potency [4] 44.7 µM | Potency [20] 68.6 µM
-79.2%: max response [2]

Nc1cccc(Cl)c1Cl
-14.5%: max response [18]
30.5%: max response [2]
inactive: activation [13] 2.15% | outcome [1] | Potency [3] | Potency [4] | outcome [5] | Potency [7] | Potency [8] | max response [19] -4.45% | activation [14] -4.27% | activation [15] -2.53% | activation [9] -0.499% | max response [10] -3.86% | Potency [20] | max response [11] -14.4% | max response [12] -1.9% | Potency [16] | max response [17] 0.634%
-11.4%: max response [6]

CCOP(=S)(OCC)SCn1c(=O)oc2cc(Cl)ccc21
inactive: activation [13] -2.19% | Potency [4] | outcome [5] | Potency [8] | activation [14] 2.68% | max response [10] -0.132% | max response [11] -8.7% | max response [12] -28.2% | Potency [16]

CC1(C)CCC(Cc2ccc(Cl)cc2)C1(O)Cn1cncn1 (stereo not given)
inactive: activation [13] 4.35% | outcome [1] | Potency [4] | outcome [5] | Potency [7] | Potency [8] | max response [19] -14.3% | activation [15] -0.913% | activation [9] -1.24% | max response [10] -1.67% | Potency [20] | max response [11] -10.5% | max response [12] -17.8% | Potency [16]
-14.2%: max response [18]
16.6%: max response [6]

O=S(=O)(c1ccc(Cl)cc1)c1cc(Cl)c(Cl)cc1Cl
inactive: activation [13] 3.42% | Potency [4] | outcome [5] | Potency [8] | activation [14] 8.22% | activation [15] 1.59% | activation [9] -2.98% | max response [10] -3.59% | Potency [20] | max response [11] -29.2% | max response [12] -31.9% | Potency [16]

CNC(=O)Oc1cccc(N=CN(C)C)c1
-11.7%: max response [18]
16.5%: max response [2]
inactive: activation [13] -2.76% | outcome [1] | Potency [3] | Potency [4] | outcome [5] | Potency [7] | Potency [8] | max response [19] 10.6% | activation [14] -4.39% | activation [9] 0.739% | max response [10] 2.04% | Potency [20] | max response [11] -21.4% | max response [12] -9.91% | max response [17] -4.82%
1.64%: max response [6]
